BAZ2B inh – blocks human BAZ2B. AlphaScreen BAZ2B-H3K14Ac peptide displacement. Potency, µM (top dose mostly 114 µM), inactives show at the top dose activity change, negative = inhibition, most hits filed as inhibitors. 360,000 tested, 4.4% active; note: % is set by controls: 0 for no effect and ±100 for the full control effect; nearly all actives have a fitted effect of over 60% in size
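BAZ2B (50 nM) with biotin-H3(5-23)K14Ac peptide (50 nM) in PBS pH 7.4, 0.01% Tween-20, preformed 30 min, then compound 30 min at room temperature; top concentration 110uM. AlphaScreen streptavidin donor/nickel chelate acceptor beads (10 ug/mL final), 20 min dark, signal read.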
G9a block – inhibitors of human histone lysine methyltransferase G9a. Q96KQ7. G9a H3K9 monomethylation, AlphaScreen, 2 h. Potency, µM (series often up to 102 µM), inactives show top-dose activity, negative = inhibition, actives largely listed as inhibitors. 350,000 tested, 8.8% active. AID 504332; note: % is set by controls: 0 for no effect and ±100 for the full control effect; nearly all actives have a fitted effect of over 75% in size
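Using a bead-based AlphaScreen, monomethylated H3K9 product from 2 h room-temperature reactions (G9a 20 nM, peptide 500 nM, SAM 20 uM) was detected with 0.5 ug/mL rabbit anti-H3K9me1 antibody.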
HP1b chromo inh – inhibitors of HP1-beta chromodomain binding to methylated histone tails. P83916. 390,000 tested, 0.56% active. Potency, µM (titrated, usually from 114 µM), for inactives: at the top dose activity change, negative = inhibition, most hits filed as inhibitors. AlphaScreen HP1-beta / biotin-H3K9me3 peptide binding; note: nearly all actives have a fitted effect of over 70% in size
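AlphaScreen: HP1-beta (50 nM) preformed 30 min with biotin-H3(1-18)K9me3 peptide (50 nM) in PBS pH 7.4, 0.01% Tween-20. Compound added for 30 min at RT, then streptavidin donor/nickel chelate acceptor beads (10 ug/mL) for 30 min.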
Sfp PPTase inh – Sfp phosphopantetheinyl transferase inhibition; Biochemical Sfp PPTase activity, qHTS; Potency, µM, without a hit: largest response in the series, negative = inhibition, usual class: inhibitors; 310,000 tested, 3.5% active;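 note: the enzyme is Sfp with the accession as filed and its product quenches rhodamine fluorescence; 0% = enzyme reaction without inhibitor and -100% = no enzyme wells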
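Fluorescence-quenching assay with 15 nM Sfp, 5 uM rhodamine-CoA and 12.5 uM BHQ-2-labelled ybbR peptide in pH 7.6 Hepes/MgCl2 buffer. Enzyme was pre-incubated with compound for 15 min at room temperature. Rate was taken from the 30-min fluorescence change (525/598 nm).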
12-LOX inh – inhibitors of human 12S-lipoxygenase ALOX12; P18054; purified 12hLO, xylenol orange hydroperoxide absorbance; Potency, µM (highest dose often 108 µM), inactives show at the top dose activity change, negative = inhibition, usual class: inhibitors; 580,000 tested, 1.1% active; AID 1671190; note: % is set by controls: 0 for no effect and ±100 for the full control effect
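Purified human 12hLO (150 nM final) in 25 mM Hepes, 0.01% Triton X-100, pH 7.0 was preincubated 15 min at room temperature with compound. Then 40 uM arachidonic acid was added, 30 min. Hydroperoxide was read by Fe-XO absorbance ratio 573/405 nm.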
JMJD2A Tudor – blocks the human JMJD2A Tudor domain. O75164. AlphaScreen JMJD2A-Tudor / H3K4me3 peptide binding. Potency, µM (doses to about 114 µM), for the others: top-dose activity change, negative = inhibition, usual class: inhibitors. 390,000 tested, 4.4% active. AID 504339; note: % is set by controls: 0 for no effect and ±100 for the full control effect; nearly all actives have a fitted effect of over 50% in size
* hit, by the source's call; i = inactive; ? = inconclusive; / = no result given; ! = a repeat was not active; [ ] = remark or other dose. In the library only some 8.7% were active in any assay of this set; here they are far more common. Calls come from the whole dose curve; as a rule, active = well fitted curve in the direction sought with a large enough effect; inconclusive = small, poorly fitted or top-dose-only effect, or another doubt; inactive = no such curve, though single readings can be large; an effect the other way counts as inactive or inconclusive. Potency is the fitted concentration of half-maximal effect.

SMILES	BAZ2B inh	G9a block	HP1b chromo inh	Sfp PPTase inh	12-LOX inh	JMJD2A Tudor
N#Cc1ccc(-n2nccc2-c2cnc3n(c2=O)CCS3)cc1	8.4%	-7.4%[12.7 µM]	-11.1%	22.2%	89.8%[57.4 µM]	50.1µM*
Cc1ncoc1C(=O)N1CCC2(CCCN(CC3CCCCC3)C2=O)C1 (stereo unspecified)	/	/	/	/	32.0%	/
O=S(=O)(c1ccccc1)c1nc(-c2ccco2)oc1NCCCN1CCOCC1	-29.7%	14.1µM*	27.1%	?	?	-3.2%
Cc1nnc(N=c2ssnc2Cl)o1	?	2.7%[0.501 µM]	?	/	3.16µM*	44.7µM*
c1ccc(CNc2nc(N3CCN(Cc4ccccc4)CC3)nc3ccccc23)cc1	50.1µM*	?	-2.5%	56.2µM*	?	-33.8%
O=C(c1cn[nH]c1-c1ccccc1)N1CCN(S(=O)(=O)c2cccc(C(F)(F)F)c2)CC1	/	/	/	/	12.2%	/
CC(C)N1CCC(NC(=O)c2cccc3ccccc23)CC1	/	/	/	/	4.1%	/
COc1cc2cc(C(c3nnnn3C3CCCC3)N3CCCCC3)c(=O)[nH]c2cc1OC (stereo unspecified)	-3.5%	-47.5%[12.7 µM]	28.7%	5.5%	7.1%	-13.5%
Cc1c(Cl)cccc1NC(=O)c1nc2ccccc2nc1N1CCN(C)CC1	/	/	/	/	-4.9%	/
COc1ccc(CN2C(=O)/C(=C/c3ccncc3)SC2=S)cc1	8.91µM*	28.2µM*	?	?	?	50.1µM*
CC(CC(=O)O)NC(=O)OCc1ccccc1 (stereo unspecified)	/	/	/	/	49.9%	/
CC(Oc1ccc(F)cc1)C(=O)Nc1cccc(-c2nc3ccccc3o2)c1 (stereo unspecified)	/	/	/	/	-29.2%	/
COC(=O)c1sc(=S)n(-c2cccc(Cl)c2)c1N	-3.8%	29.9%[0.501 µM]	-31.1%	31.6µM*	?	-36.0%
CCc1cc2c(-c3ccccc3)cc(=O)oc2cc1OCC(C)=O	8.7%	24.3%[0.501 µM]	62.5%	2.4%	-0.9%	-1.4%
O=C(c1ccc(F)cc1Cl)N1C[C@@H](CO)[C@H](c2ccccn2)C1	/	/	/	/	19.5%	/
NS(=O)(=O)c1ccc(CNC(=O)Cn2nc3c(cc2=O)CCCCC3)cc1	/	/	/	/	5.4%	/
Cn1nc(C(=O)Nc2cc(Cl)ccc2N2CCCCC2)c2ccccc2c1=O	/	/	/	/	5.2%	/
O=C(CCn1c(=S)[nH]c2ccccc2c1=O)NCC1CCCO1 (stereo unspecified)	1.2%	?	41.4%	-14.9%	?	50.1µM*
CC[C@H]1CN(C(=O)c2ccccc2)CC[C@H]1CC(=O)NCc1ccc(F)cc1	/	/	/	/	55.7%[176 µM]	/
O=C(c1cccc(NS(=O)(=O)c2ccccc2)c1)N1CCCC1	-15.9%	?	23.4%	11.3%	i	-8.5%
Cc1cc(=O)n2[nH]c(-c3ccsc3-n3c(C)ccc3C)cc2n1	44.7µM*	/	9.3%	44.7µM*	-22.5%	-8.1%[11.4 µM]
COc1ccc(C(=O)Nc2ccccc2C(=O)NCc2cccnc2)cc1OC	-14.6%	70.8µM*	38.9%	16.9%	-9.3%	-9.7%
COc1ccc(C[C@H](NC(=O)[C@@]2(O)C[C@@H](O)[C@H](O)[C@@H](NS(=O)(=O)c3cccc(C(F)(F)F)c3)C2)C(N)=O)cc1	/	/	/	/	3.9%	/
O=[N+]([O-])c1ccc(-c2cc(-c3cccnc3)nc3ccc4ccccc4c23)cc1	/	/	/	/	-23.8%	/
COc1ccc(-c2nc(C(C)C)nc3c2CCN(C(=O)Cc2cccc(Cl)c2)CC3)cc1	/	/	/	/	-27.7%	/
SMILES	BAZ2B inh	G9a block	HP1b chromo inh	Sfp PPTase inh	12-LOX inh	JMJD2A Tudor
COc1cc(OC)cc(C(=O)NC(=S)Nc2ccc(N3CCCC3)cc2)c1	?	10µM*	?	?	44.7µM*	?
COc1ccc2[nH]cc(CCNC(=O)C3N(C(C)C)C(=O)C34CCCC4)c2c1 (stereo unspecified)	/	/	/	/	-15.4%	/
CN(CC(=O)NC(N)=O)C1CCCC1	/	/	/	/	0.2%	/
CCN(Cc1ccccc1)C(c1cc2ccc(C)cc2[nH]c1=O)c1nnnn1CCOC (stereo unspecified)	-31.0%	35.5µM*	14.8%	13.7%	?	-3.1%
CCCn1nc(C(=O)N2CCN(C(=O)C(C)C)CC2)c2ccccc2c1=O	/	/	/	/	28.0%	/
CC1CCCC(C)N1CC(O)COCc1ccccc1F (stereo unspecified)	?	-7.7%[2.33 µM]	?	-3.0%	-23.2%	50.1µM*
Cc1cccc(Oc2nc(-c3ccccn3)nc3ccccc23)c1	-23.6%	-1.4%	20.9%	70.8µM*	?	-26.9%
CC(C)C1CN(c2cncc(C(=O)N3CCCC3)n2)CCC(=O)N1CC1CC1 (stereo unspecified)	/	/	/	/	3.4%	/
COc1ccc(C/C(C)=N/NC(=O)c2cccnc2)cc1	?	40.8%[59 µM]	10.0%	-15.4%	-3.8%	31.6µM*
CN(c1nnc(N)s1)C1CCCCC1	-1.5%	39.8µM*	41.0%	3.5%	17.9%[57.4 µM]	-1.4%
COc1cccc(-c2sc3ccc(OC)cc3c2-c2ccc(C(N)=O)cc2)c1	3.4%	0.1%[0.501 µM]	19.0%	/	17.7%	-16.8%
CCOC(=O)c1sc(NC(=O)c2ccccc2C(=O)O)c(C(=O)OCC)c1C	-15.5%	-30.0%	19.6%	18.3%	-12.3%	-6.6%[11.4 µM]
COC(=O)CCNC(=O)N1CCc2[nH]cnc2C1c1cc(Cl)ccc1F (stereo unspecified)	/	/	/	/	22.9%	/
Cc1nn(CCC(=O)NNC(=S)Nc2ccc([N+](=O)[O-])cc2)c(C)c1[N+](=O)[O-]	-26.1%	8.91µM*	-2.1%	-15.1%	-11.9%	-32.7%
CCC(C)(C)c1nnc(NC(=O)C2CC(=O)N(CCc3ccc(F)cc3)C2)s1 (stereo unspecified)	1.5%	44.7µM*	-9.3%	-6.3%	-71.0%	-9.2%
CN(CCCC(=O)Nc1ccc(Br)cc1F)S(=O)(=O)c1ccccc1	0.2%	35.5µM*	18.1%	-13.2%	?	1.0%
COc1ccc(N=C(C)C2=C(O)CSC2=O)cc1	0.6%	39.8µM*	2.2%	?	-12.5%[57.4 µM]	-15.2%
COc1ccc(OCc2n[nH]c(=S)n2-c2ccc(C)cc2)cc1	-32.5%	?	6.9%	-22.9%	?	?
O=C(Nc1ccc(Br)cn1)c1cccc(-c2cc3ccccc3oc2=O)c1	?	25.1µM*	-1.8%	-14.4%	-18.9%	-30.5%
CN(C)CCN(Cc1ccc(F)cc1)C(=O)c1ccc(S(C)(=O)=O)cc1	/	/	/	/	21.7%	/
COc1ccc(S(=O)(=O)N2CCN(Cc3cccc([N+](=O)[O-])c3)CC2)cc1	/	/	?	/	-74.6%	20µM*
CCCCCCn1nc(C(=O)OCC(=O)Nc2ccc(C)c(F)c2)c2ccccc2c1=O	/	/	/	/	-22.9%	/
Cc1ccc(C(=O)/C=C\NCc2ccccc2)cc1	-5.6%	-2.5%	24.2%	89.1µM*	14.8%	-19.4%
COc1ccc2c(c1)-c1nc(NC(=O)c3cc(OC)c(OC)c(OC)c3)sc1CC2	-19.5%	?	27.0%	/	?	-31.6%

Bioassay records from PubChem BioAssay.
